Where a chain is given by its changes, count along the chain named.

From publication PMC8384837, “Expanding the binding specificity for RNA recognition by a PUF domain” come the findings set out here.

What all share (test): yeast three-hybrid, YBZ-1, SC-Leu-His + 0.5 mM 3-AT, 4 days
Common to all, as to settings: tags: N-Gal4 AD-HA kept; label: inside an RPR1-promoter hybrid RNA with tandem MS2 sites; ssRNA

In assay [1] the target is PUM1 PUF domain R5-KRS (Homo sapiens, UniProt Q14671 828-1176, C1007K;Q1011S). In a few lines:
(§1)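 Matching RNA elements and Pumilio-1 PUF domain libraries, randomized at the three base-contacting residues of every repeat, were co-expressed from a centromeric plasmid in strain YBZ-1 (LexA–MS2 coat fusion, HIS3 reporter). The repeat regions were PCR-amplified and Illumina-sequenced from cells grown four days on SC-Leu (input) or SC-Leu-His + 0.5 mM 3-AT (selection). The interaction score is the log change in variant frequency from input to selection. It is computed in log2, with a pseudocount of 1 for absent variants.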

Assay [2] has as its target PUM1 PUF domain R5-NVA (Homo sapiens, UniProt Q14671 828-1176, C1007N;R1008V;Q1011A). In a few lines:
as §1

In assay [3] the target is PUM1 PUF domain R4-FNI (Homo sapiens, UniProt Q14671 828-1176, N971F;H972N;Q975I). The method in brief: as §1
Assay [4] has as its target T1, PUM1 PUF domain R6-TWA (Homo sapiens, UniProt Q14671 828-1176, N1043T;Y1044W;Q1047A).
T1 sequence: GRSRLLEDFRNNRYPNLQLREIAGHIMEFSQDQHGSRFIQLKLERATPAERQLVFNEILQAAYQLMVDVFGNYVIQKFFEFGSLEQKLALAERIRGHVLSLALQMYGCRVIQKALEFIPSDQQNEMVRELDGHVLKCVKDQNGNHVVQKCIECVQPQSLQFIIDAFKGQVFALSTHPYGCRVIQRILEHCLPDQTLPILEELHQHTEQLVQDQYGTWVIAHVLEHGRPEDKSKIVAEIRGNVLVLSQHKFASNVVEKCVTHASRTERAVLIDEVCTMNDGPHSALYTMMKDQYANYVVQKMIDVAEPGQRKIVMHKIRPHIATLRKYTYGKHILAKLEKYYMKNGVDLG
In a few lines: as §1

Assay [5] concerns the target T2, PUM1 PUF domain R6-IWK (Homo sapiens, UniProt Q14671 828-1176, N1043I;Y1044W;Q1047K).
T2 sequence: T1 sequence with T216I, A220K
The method in brief: as §1

Assay [6] concerns the target PUM1 PUF domain R3-GRG (Homo sapiens, UniProt Q14671 828-1176, C935G;Q939G). The method in brief: as §1
Assay [7] deals with PUM1 PUF domain R5-RSM (Homo sapiens, UniProt Q14671 828-1176, C1007R;R1008S;Q1011M). In a few lines: as §1
The target in assay [8] is PUM1 PUF domain R3-LFL (Homo sapiens, UniProt Q14671 828-1176, C935L;R936F;Q939L). In a few lines: as §1
Assay [9] addresses PUM1 PUF domain R3-MRG (Homo sapiens, UniProt Q14671 828-1176, C935M;Q939G). In a few lines: as §1
Assay [10] addresses PUM1 PUF domain R3-GWL (Homo sapiens, UniProt Q14671 828-1176, C935G;R936W;Q939L). The method in brief: as §1
For assay [11], the target named is PUM1 PUF domain R4-MFN (Homo sapiens, UniProt Q14671 828-1176, N971M;H972F;Q975N). The method in brief:
as §1

Assay [12] has as its target PUM1 PUF domain R3-VRS (Homo sapiens, UniProt Q14671 828-1176, C935V;Q939S). In a few lines:
as §1

The target of assay [13] is PUM1 PUF domain R8-KKA (Homo sapiens, UniProt Q14671 828-1176, N1122K;Y1123K;Q1126A). The method in brief:
as §1

Assay [14] deals with PUM1 PUF domain R1-GYK (Homo sapiens, UniProt Q14671 828-1176, S863G;R864Y;Q867K). In a few lines: as §1
Assay [15] deals with PUM1 PUF domain R1-RLV (Homo sapiens, UniProt Q14671 828-1176, S863R;R864L;Q867V). The method in brief:
as §1

For assay [16], the target named is PUM1 PUF domain R7-KFR (Homo sapiens, UniProt Q14671 828-1176, S1079K;N1080F;E1083R). The method in brief: as §1
The target in assay [17] is PUM1 PUF domain R7-TVV (Homo sapiens, UniProt Q14671 828-1176, S1079T;N1080V;E1083V). The method in brief:
as §1

Assay [18] deals with PUM1 PUF domain R1-KNR (Homo sapiens, UniProt Q14671 828-1176, S863K;R864N;Q867R). The method in brief: as §1
Assay [19] deals with PUM1 PUF domain R5-KSK (Homo sapiens, UniProt Q14671 828-1176, C1007K;R1008S;Q1011K). In a few lines: as §1
The target in assay [20] is PUM1 PUF domain R3-RCD (Homo sapiens, UniProt Q14671 828-1176, C935R;R936C;Q939D). The method in brief: as §1

Chain of PUM1 PUF domain R5-KRS (Q14671 828-1176 C1007K/Q1011S): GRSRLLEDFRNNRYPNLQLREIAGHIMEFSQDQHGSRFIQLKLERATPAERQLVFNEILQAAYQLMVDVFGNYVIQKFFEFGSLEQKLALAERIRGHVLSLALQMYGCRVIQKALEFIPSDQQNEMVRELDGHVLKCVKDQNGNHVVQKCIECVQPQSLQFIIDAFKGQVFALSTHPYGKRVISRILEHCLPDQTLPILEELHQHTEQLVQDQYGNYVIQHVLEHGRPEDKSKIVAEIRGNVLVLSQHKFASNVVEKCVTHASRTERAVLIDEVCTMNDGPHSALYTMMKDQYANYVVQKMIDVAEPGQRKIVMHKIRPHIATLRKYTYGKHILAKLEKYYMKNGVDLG

In the case of “GGCUAGAACUAGUGGAUCCCCCGGCGCCCGGCGGCUCGAGCCCGGGUAAGUGUUAAUAGUCUGCAUGCCGCCGGGCGCCAUGCCUGCAGGUCGACUCUAGAAAACAUG”, the binding signal in assay [1] is 3.41 log2 enrichment (interaction score); in assay [2], 3.11 log2 enrichment (interaction score).
For “GGCUAGAACUAGUGGAUCCCCCGGCGCCCGGCGGCUCGAGCCCGGGUAAGUGUAUAUAGUCUGCAUGCCGCCGGGCGCCAUGCCUGCAGGUCGACUCUAGAAAACAUG”, in assay [3], the binding signal is 2.63 log2 enrichment (interaction score).
“GGCUAGAACUAGUGGAUCCCCCGGCGCCCGGCGGCUCGAGCCCGGGUAAGUGAAAAUAGUCUGCAUGCCGCCGGGCGCCAUGCCUGCAGGUCGACUCUAGAAAACAUG”: the binding signal is 4.52 log2 enrichment (interaction score) in [4] and 5.15 log2 enrichment (interaction score) in [5].
Turning to “GGCUAGAACUAGUGGAUCCCCCGGCGCCCGGCGGCUCGAGCCCGGGUAAGUGUAAAUAGUCUGCAUGCCGCCGGGCGCCAUGCCUGCAGGUCGACUCUAGAAAACAUG”, the binding signal in assay [6] was 2.99 log2 enrichment (interaction score); in assay [7], 1.04 log2 enrichment (interaction score); in assay [8] it was 1.59 log2 enrichment (interaction score); in [9] it was 0.61 log2 enrichment (interaction score); in assay [10], 3.81 log2 enrichment (interaction score); in assay [1], 1.71 log2 enrichment (interaction score). Also, the binding signal was 2.97 log2 enrichment (interaction score) in [11], 3.88 log2 enrichment (interaction score) in [12] and 2.18 log2 enrichment (interaction score) in [5].
“GGCUAGAACUAGUGGAUCCCCCGGCGCCCGGCGGCUCGAGCCCGGGUAAGCGUAAAUAGUCUGCAUGCCGCCGGGCGCCAUGCCUGCAGGUCGACUCUAGAAAACAUG”: the binding signal in assay [13] is 2.4 log2 enrichment (interaction score).
For “GGCUAGAACUAGUGGAUCCCCCGGCGCCCGGCGGCUCGAGCCCGGGUAAGUGUAAAUCGUCUGCAUGCCGCCGGGCGCCAUGCCUGCAGGUCGACUCUAGAAAACAUG”, the binding signal is 5.06 log2 enrichment (interaction score) in assay [14] and 2.36 log2 enrichment (interaction score) in assay [15].
As to “GGCUAGAACUAGUGGAUCCCCCGGCGCCCGGCGGCUCGAGCCCGGGUAAGUUUAAAUAGUCUGCAUGCCGCCGGGCGCCAUGCCUGCAGGUCGACUCUAGAAAACAUG”, the binding signal is 6.28 log2 enrichment (interaction score) in assay [16] and 3.71 log2 enrichment (interaction score) in assay [17].
Consider “GGCUAGAACUAGUGGAUCCCCCGGCGCCCGGCGGCUCGAGCCCGGGUAAGUGUAAAUGGUCUGCAUGCCGCCGGGCGCCAUGCCUGCAGGUCGACUCUAGAAAACAUG”, for which the binding signal in assay [18] was 3.86 log2 enrichment (interaction score); in assay [14], 0.96 log2 enrichment (interaction score).
On to “GGCUAGAACUAGUGGAUCCCCCGGCGCCCGGCGGCUCGAGCCCGGGUAAGUGUCAAUAGUCUGCAUGCCGCCGGGCGCCAUGCCUGCAGGUCGACUCUAGAAAACAUG”, for which the binding signal in assay [19] was 3.19 log2 enrichment (interaction score); in assay [7] it was 3.66 log2 enrichment (interaction score); in assay [1], 3.74 log2 enrichment (interaction score).
As to “GGCUAGAACUAGUGGAUCCCCCGGCGCCCGGCGGCUCGAGCCCGGGUAAGUCUAAAUAGUCUGCAUGCCGCCGGGCGCCAUGCCUGCAGGUCGACUCUAGAAAACAUG”, in [16], the binding signal is 5.33 log2 enrichment (interaction score).
For the sequence “GGCUAGAACUAGUGGAUCCCCCGGCGCCCGGCGGCUCGAGCCCGGGUAAGUGUGAAUAGUCUGCAUGCCGCCGGGCGCCAUGCCUGCAGGUCGACUCUAGAAAACAUG”, the binding signal in assay [7] was 0.3 log2 enrichment (interaction score).
On to “GGCUAGAACUAGUGGAUCCCCCGGCGCCCGGCGGCUCGAGCCCGGGUAAGUGUAAGUAGUCUGCAUGCCGCCGGGCGCCAUGCCUGCAGGUCGACUCUAGAAAACAUG”, for which the binding signal in assay [6] is 0.98 log2 enrichment (interaction score); in assay [8] it was 4.75 log2 enrichment (interaction score); in [9] it was 5.6 log2 enrichment (interaction score); in [10], 1.08 log2 enrichment (interaction score); in assay [20] it was 2.53 log2 enrichment (interaction score); in assay [12] it was 0.45 log2 enrichment (interaction score).
For “GGCUAGAACUAGUGGAUCCCCCGGCGCCCGGCGGCUCGAGCCCGGGUAAGUGUAAAUUGUCUGCAUGCCGCCGGGCGCCAUGCCUGCAGGUCGACUCUAGAAAACAUG”, the binding signal is 6.76 log2 enrichment (interaction score) in [18] and 2.9 log2 enrichment (interaction score) in [15].
On to “GGCUAGAACUAGUGGAUCCCCCGGCGCCCGGCGGCUCGAGCCCGGGUAAGUGUAAUUAGUCUGCAUGCCGCCGGGCGCCAUGCCUGCAGGUCGACUCUAGAAAACAUG”, for which the binding signal was 2.8 log2 enrichment (interaction score) in assay [9], 3.82 log2 enrichment (interaction score) in [10] and 3.1 log2 enrichment (interaction score) in [20].
